Laboratory results: PubChem BioAssay (NCI)
The panel holds about 83,000 compounds, 20% with a hit somewhere; the sample as a whole holds those more often.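 Results are percent growth after 48 hours of single-concentration exposure. 100 means growth as in untreated cells, lower positive values show inhibition; negative values down to -100 show cell death.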 The source made the active and inactive calls. Rule for the calls: active = growth percent below 10; inactive = the rest.

Test system: EKVX NSCLC
Assay: NCI-60 one-dose screen, 48 h (100 = growth as untreated, 0 = no growth, -100 = all killed)
Settings: 10 µM unless noted

Compound	growth
CCN(CC)CC(=O)Nc1cccc(C(=O)OC(C)C)c1	96.4% (inactive)
CCCCOC(=O)c1ccc(NC(=O)C(C)N2CCOCC2)cc1 (stereo not drawn)	109% (inactive)
CN1C[C@@H](c2ccc(Cl)cc2)[C@]2(NC(=S)N(c3ccc(F)c(Cl)c3)C2=O)[C@@]12C(=O)NC1C=CC(Cl)=C[C@H]12 (stereo partly drawn)	50.7% (inactive)
OC(CBr)c1ccnc2ccccc12 (stereo not drawn)	103% (inactive)
CCCCNCC(=O)Nc1ccc(C(=O)OCC)cc1	98.3% (inactive)
Nc1nc(Nc2ccc(Cl)cc2)nn1S(=O)(=O)c1ccc(-c2ccc(F)cc2)cc1	81.5% (inactive)
CCCCCOC(=O)c1cccc(NC(=O)CN(CC)CC)c1	100% (inactive)
N#Cc1c(N)n2c(nc1=Nc1ccc(Cl)cc1)sc1cc(Cl)ccc12	62.3% (inactive)
CCN(CC)CCOC(=O)Nc1ccccc1Cl	106% (inactive)
CCN(CC)c1ccc(Nc2ccc(CC(=O)c3ccccc3)cc2)cc1	76.4% (inactive)
O[C@H]1CO[C@H]2[C@@H]1OC[C@@H]2Oc1ccc(Nc2nc(Nc3ccc(F)c(Cl)c3)ncc2F)cc1Cl	92.2% (inactive)
CS(=O)(=O)c1ccc(-c2nc3cc(Cl)ccc3n2CC(=O)N/N=C/c2ccc(Cl)cc2)cc1	72.1% (inactive)
COc1cc2c(cc1OC)-c1ccc3cc4c(cc3c1N(CCN(C)C)C2)OCO4	25.4% (inactive)
CC[C@]1(O)C[C@H]2CN(CCc3c([nH]c4ccccc34)[C@@](C(=O)OC)(c3cc4c(cc3OC)N(C=O)[C@H]3[C@@](O)(C(=O)OC)[C@H](OC(C)=O)[C@]5(CC)C=CCN6CC[C@]43[C@@H]65)C2)C1	27.1% (inactive)
CCN(CC)CCCC(C)NCc1ccccc1 (stereo not drawn)	102% (inactive)
CCOC(=O)c1ccc(NC(=O)CCCN(CC)CC)cc1	105% (inactive)
CCC(C)NCc1ccccc1 (stereo not drawn)	103% (inactive)
CCCNCC(=O)Nc1ccc(C(=O)OC(C)(C)CC)cc1	98.1% (inactive)
O=C(Nc1ccccc1Cl)OCCN1CCOCC1	104% (inactive)
O=C1N(c2ccccc2)C(=S)N[C@]12[C@H](c1ccccc1)C1CCCN1[C@]21C(=O)NC2C=CC(Cl)=C[C@H]21 (stereo partly drawn)	100% (inactive)

Compound	growth
CCOC(=O)c1c(C)nc2c(c1N)/C(=C/c1ccc(OC)cc1)C(=O)N2Cc1ccc(F)cc1	9.23% (active)
COc1ccc(C2CC(c3cnccn3)=NN2)cc1OC (stereo not drawn)	108% (inactive)
COc1cc2c(cc1OC)-c1ccc3cc4c(cc3c1N(CCCN(C)C)C2)OCO4	60% (inactive)
CCCCCOC(=O)c1ccc(NC(=O)CNCC(C)C)cc1	90.8% (inactive)
COc1cc(-c2cccc([N+](=O)[O-])c2)c(-c2nc(-c3ccccc3)c(-c3ccccc3)n2C2CC2)cc1OC	57.2% (inactive)
N=C(N)c1ccc(-c2ccc(-c3ccc(Cl)cc3Cl)o2)nc1	95.4% (inactive)
COc1cc(C(=O)/C=C/c2c(-c3ccc(F)cc3)nc3ncccn23)cc(OC)c1OC	52.3% (inactive)
N#Cc1cnn2c(-c3ccc(Cl)cc3)nc(NC3CC3)nc12	75.9% (inactive)
COc1cc(-c2ccc(-c3ccc(C(=N)N)nc3)s2)cc(OC)c1OC	89.9% (inactive)
COc1cc2c(cc1OC)-c1ccc3cc4c(cc3c1N(CCCN1CCCCC1)C2)OCO4	69.4% (inactive)
COc1cccc(CCC2CCCN(c3cc(C)nc(N)n3)C2)c1 (stereo not drawn)	41.4% (inactive)
N#Cc1c(N)n2c(nc1=Nc1ccc([N+](=O)[O-])cc1)sc1cc(Cl)ccc12	84.3% (inactive)
CCCc1cc(=O)oc2c3c(c4c(c12)OC(C)(C)C=C4)O[C@@H](C)[C@H](C)C3=O	63% (inactive)
Cc1ccc(Nc2ccc(Nc3ccc(C)cc3S(=O)(=O)O)c3c2C(=O)c2ccccc2C3=O)c(S(=O)(=O)O)c1	91.5% (inactive)
O=C(NC1CCOCC1)c1ccc2c(c1)CN(c1ncc(Cc3cccc(-n4cccn4)c3)s1)CC2	53.5% (inactive)
O=S(=O)(Cc1ccccc1)c1nc2ccccc2s1	99.3% (inactive)
COc1cc2c(=O)n(CCCn3ccnc3)c3c4cc5c(cc4ccc3c2cc1OC)OCO5	21.3% (inactive)
CN(C)c1ccc(-c2cc(-c3ccc(Nc4nc(Nc5ccccc5)nc(Nc5ccc(Cl)cc5)n4)cc3)nc(N)n2)cc1	33.3% (inactive)
CCOC(=O)c1c(C)[nH]c(C(=O)CCC(=O)OC)c1C	95.2% (inactive)

Test system: SN12C renal
Assay: as above
Settings: 10 µM unless noted

Compound	growth
CCN(CC)CC(=O)Nc1cccc(C(=O)OC(C)C)c1	107% (inactive)
CCCCOC(=O)c1ccc(NC(=O)C(C)N2CCOCC2)cc1 (stereo not drawn)	104% (inactive)
CN1C[C@@H](c2ccc(Cl)cc2)[C@]2(NC(=S)N(c3ccc(F)c(Cl)c3)C2=O)[C@@]12C(=O)NC1C=CC(Cl)=C[C@H]12 (stereo partly drawn)	-63.2% (active)
OC(CBr)c1ccnc2ccccc12 (stereo not drawn)	99.6% (inactive)
CCCCNCC(=O)Nc1ccc(C(=O)OCC)cc1	104% (inactive)
Nc1nc(Nc2ccc(Cl)cc2)nn1S(=O)(=O)c1ccc(-c2ccc(F)cc2)cc1	83.2% (inactive)
CCCCCOC(=O)c1cccc(NC(=O)CN(CC)CC)c1	106% (inactive)
N#Cc1c(N)n2c(nc1=Nc1ccc(Cl)cc1)sc1cc(Cl)ccc12	88.4% (inactive)
CCN(CC)CCOC(=O)Nc1ccccc1Cl	103% (inactive)
CCN(CC)c1ccc(Nc2ccc(CC(=O)c3ccccc3)cc2)cc1	95.3% (inactive)
O[C@H]1CO[C@H]2[C@@H]1OC[C@@H]2Oc1ccc(Nc2nc(Nc3ccc(F)c(Cl)c3)ncc2F)cc1Cl	97% (inactive)
CS(=O)(=O)c1ccc(-c2nc3cc(Cl)ccc3n2CC(=O)N/N=C/c2ccc(Cl)cc2)cc1	69.3% (inactive)
COc1cc2c(cc1OC)-c1ccc3cc4c(cc3c1N(CCN(C)C)C2)OCO4	0.583% (active)
CC[C@]1(O)C[C@H]2CN(CCc3c([nH]c4ccccc34)[C@@](C(=O)OC)(c3cc4c(cc3OC)N(C=O)[C@H]3[C@@](O)(C(=O)OC)[C@H](OC(C)=O)[C@]5(CC)C=CCN6CC[C@]43[C@@H]65)C2)C1	39.9% (inactive)
CCN(CC)CCCC(C)NCc1ccccc1 (stereo not drawn)	102% (inactive)
CCOC(=O)c1ccc(NC(=O)CCCN(CC)CC)cc1	106% (inactive)
CCC(C)NCc1ccccc1 (stereo not drawn)	100% (inactive)
CCCNCC(=O)Nc1ccc(C(=O)OC(C)(C)CC)cc1	105% (inactive)
O=C(Nc1ccccc1Cl)OCCN1CCOCC1	98% (inactive)
O=C1N(c2ccccc2)C(=S)N[C@]12[C@H](c1ccccc1)C1CCCN1[C@]21C(=O)NC2C=CC(Cl)=C[C@H]21 (stereo partly drawn)	98% (inactive)

Compound	growth
CCOC(=O)c1c(C)nc2c(c1N)/C(=C/c1ccc(OC)cc1)C(=O)N2Cc1ccc(F)cc1	-40% (active)
COc1ccc(C2CC(c3cnccn3)=NN2)cc1OC (stereo not drawn)	104% (inactive)
COc1cc2c(cc1OC)-c1ccc3cc4c(cc3c1N(CCCN(C)C)C2)OCO4	27.4% (inactive)
CCCCCOC(=O)c1ccc(NC(=O)CNCC(C)C)cc1	94% (inactive)
COc1cc(-c2cccc([N+](=O)[O-])c2)c(-c2nc(-c3ccccc3)c(-c3ccccc3)n2C2CC2)cc1OC	75.1% (inactive)
N=C(N)c1ccc(-c2ccc(-c3ccc(Cl)cc3Cl)o2)nc1	-42.8% (active)
COc1cc(C(=O)/C=C/c2c(-c3ccc(F)cc3)nc3ncccn23)cc(OC)c1OC	60.8% (inactive)
N#Cc1cnn2c(-c3ccc(Cl)cc3)nc(NC3CC3)nc12	98.9% (inactive)
COc1cc(-c2ccc(-c3ccc(C(=N)N)nc3)s2)cc(OC)c1OC	66.6% (inactive)
COc1cc2c(cc1OC)-c1ccc3cc4c(cc3c1N(CCCN1CCCCC1)C2)OCO4	30.5% (inactive)
COc1cccc(CCC2CCCN(c3cc(C)nc(N)n3)C2)c1 (stereo not drawn)	34.1% (inactive)
N#Cc1c(N)n2c(nc1=Nc1ccc([N+](=O)[O-])cc1)sc1cc(Cl)ccc12	89.4% (inactive)
CCCc1cc(=O)oc2c3c(c4c(c12)OC(C)(C)C=C4)O[C@@H](C)[C@H](C)C3=O	82.7% (inactive)
Cc1ccc(Nc2ccc(Nc3ccc(C)cc3S(=O)(=O)O)c3c2C(=O)c2ccccc2C3=O)c(S(=O)(=O)O)c1	98.5% (inactive)
O=C(NC1CCOCC1)c1ccc2c(c1)CN(c1ncc(Cc3cccc(-n4cccn4)c3)s1)CC2	82.1% (inactive)
O=S(=O)(Cc1ccccc1)c1nc2ccccc2s1	35.5% (inactive)
COc1cc2c(=O)n(CCCn3ccnc3)c3c4cc5c(cc4ccc3c2cc1OC)OCO5	16.9% (inactive)
CN(C)c1ccc(-c2cc(-c3ccc(Nc4nc(Nc5ccccc5)nc(Nc5ccc(Cl)cc5)n4)cc3)nc(N)n2)cc1	50% (inactive)
CCOC(=O)c1c(C)[nH]c(C(=O)CCC(=O)OC)c1C	110% (inactive)
